# NR3A LBD binder: binders of NR3A ligand-binding domain, primary screen, biophysical, differential scanning fluorimetry, uHTS. Tm shift relative to glycine control, % at 25 µM. 2.5% of 340,000 active. NR3A LBD differential scanning fluorimetry, Tm shift; 0% = protein alone, 100% = glycine-bound protein. Glutamate receptor ionotropic, NMDA 3A (GRIN3A) ligand-binding domain;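 active = melting temperature shift of at least 10% of the positive control shift, at one fixed dose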
# AI-2 QS mod: Vibrio harveyi AI-2 quorum sensing modulators, primary screen, JMH597 strain, luminescence/OD600 ratio; Vibrio harveyi JMH597 AI-2 luminescence/OD600 ratio, 9 h; stronger effect = lower value; strain lacks LuxN and CqsS sensors; 0 = neutral-control median; activity change, % at 7.5 µM; 0.4% of 300,000 active; AID 2094, 2009; in the data active = activity change below about -75%, passing the limit was not always enough;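 note: luminescence divided by OD600 gain over 9 h not by final OD600 alone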
# NTR1 agonist: agonists of human NTR1, primary screen, imaging, U2OS cells, beta-arrestin-GFP, high content | NTR1-U2OS beta-arrestin-GFP spot imaging, agonist mode | Neurotensin receptor type 1 (Homo sapiens), P30989 | AID 493036, 2011 | activation, % at 20 µM | 0.17% of 330,000 active;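 active = activation at or above 40% of the spot to cytoplasm intensity ratio, with at least 20 cells analyzed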;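 note: 0% = DMSO without peptide and 100% = 100 nM NTR1 peptide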
# Cardio protect: cardioprotection against H2O2-induced cell death, primary screen, uHTS, H9c2 cells, ATPLite luminescence. H9c2 cardiomyocytes, H2O2 injury protection, 2 h. protection from H2O2 cell death, % at 20 µM. 0.63% of 360,000 active. AID 588492, 2011;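 active = compounds giving at least 50% protection of heart cells from peroxide-induced death in the single-dose screen, raw or plate-pattern-corrected value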;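 note: 0% = DMSO wells with peroxide and 100% = DMSO wells without peroxide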
# SUMO Mot1 rescue: yeast Mot1-301 growth rescue at high temperature, primary screen, SUMOylation pathway inhibitor project, S. cerevisiae, ATP luminescence, 38.5C. S. cerevisiae Mot1-301 growth rescue; percent above DMSO median, 100 means doubled. growth rescue, % at 18.8 µM. 1% of 320,000 active. AID 2716, 2010;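 active = every valid replicate shows activation above 250% relative to neutral control wells; inactive = the rest, any valid replicate at or below 250%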;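 note: OY570 slx delta 5 strain wells were the positive control but not used for scaling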
# AHR act: AHR activators, primary screen, cell-based, luminescence, luciferase reporter, human. Aryl hydrocarbon receptor (Homo sapiens), P35869. AHR-responsive luciferase reporter cells. activation, % at 5 µM. 2.5% of 320,000 active. AID 2796, 2010; in the data active = activation above about 47%;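 note: 0% = vehicle wells and 100% = reference agonist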
# Target sequence (P35869 whole entry, looked up): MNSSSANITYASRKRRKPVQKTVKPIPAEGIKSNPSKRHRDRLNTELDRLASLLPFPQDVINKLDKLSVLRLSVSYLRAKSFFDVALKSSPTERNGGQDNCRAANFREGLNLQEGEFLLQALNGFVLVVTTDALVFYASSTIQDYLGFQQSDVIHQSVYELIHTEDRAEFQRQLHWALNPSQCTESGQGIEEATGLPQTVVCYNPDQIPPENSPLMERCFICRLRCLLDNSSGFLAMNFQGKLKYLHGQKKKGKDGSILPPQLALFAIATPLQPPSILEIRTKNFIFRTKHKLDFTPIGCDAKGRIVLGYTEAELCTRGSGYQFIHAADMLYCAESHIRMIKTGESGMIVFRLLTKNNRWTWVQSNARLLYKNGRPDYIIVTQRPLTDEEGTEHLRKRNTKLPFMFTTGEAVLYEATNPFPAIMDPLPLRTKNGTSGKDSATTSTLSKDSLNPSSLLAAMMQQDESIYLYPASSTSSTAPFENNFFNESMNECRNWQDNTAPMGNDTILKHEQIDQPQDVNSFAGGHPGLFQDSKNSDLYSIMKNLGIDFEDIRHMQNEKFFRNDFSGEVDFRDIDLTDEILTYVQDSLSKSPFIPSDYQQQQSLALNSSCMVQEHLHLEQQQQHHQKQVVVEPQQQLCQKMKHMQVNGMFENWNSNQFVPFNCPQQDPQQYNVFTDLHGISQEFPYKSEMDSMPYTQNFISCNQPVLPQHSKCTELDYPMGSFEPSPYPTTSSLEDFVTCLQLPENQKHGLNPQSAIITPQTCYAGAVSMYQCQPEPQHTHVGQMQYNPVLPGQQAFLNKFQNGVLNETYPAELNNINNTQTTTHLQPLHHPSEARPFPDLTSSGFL
# * marks the source's active call; other numbers are inactive results; ? = inconclusive; . = no result shown. Sampled rows, rich in hits. Any-hit rate of the full collection: about 6.2%.
SMILES,NR3A LBD binder,AI-2 QS mod,NTR1 agonist,Cardio protect,SUMO Mot1 rescue,AHR act
O=C(NCCCN1CCOCC1)c1cccc(S(=O)(=O)N2CCc3ccccc32)c1,.,.,.,2.4,.,.
Cc1nc(-c2ccccc2)cc(-c2ccccc2)n1,-0.2,2.4,0.5,-4.5,-10.2,18.3
CCCCCCCCC(c1nc2ccccc2[nH]1)N1CCN=C1c1cc2ccccc2[nH]1 (stereo not drawn),.,.,.,-13.6,.,.
O=C(NN=Cc1c(O)ccc2ccccc12)c1ccc2c(c1)OCO2,7.3,.,4.8,8.3,-6.0,6.0
O[C@@H]1CN(Cc2cccs2)[C@@H](c2ccccc2)C[C@H]1n1cc(-c2ccc(F)cc2)nn1,.,.,.,-16.6,.,.
Cc1ccc(OCc2nc(C#N)c(NCCCn3ccnc3)o2)cc1,0.7,-3.0,-0.3,-17.4,-18.0,15.2
CCN(CC)c1ccc(/C=N/N2C(=O)c3ccccc3C2=O)cc1,3.4,19.9,5.2,-2.7,-3.1,-0.5
CCC1(CC)C(C#N)C(=O)NC(=O)C1C#N (stereo not drawn),-0.2,.,.,-4.1,.,.
COc1cccc(/C=N/NC(=O)c2cc(-c3cccn3C)n[nH]2)c1,-5.9,42.8,-1.1,17.2,6.3,38.8
O=C(CCn1cnc(-c2ccccc2)c1-c1ccccc1)N/N=C/c1ccccc1O,-1.7,10.3,8.5,56.6*,12.9,1.6
CCCn1cnc2cc(NC(=O)c3ccco3)ccc21,0.9,43.6,-0.3,-9.0,-0.4,60.4*
O=C1Nc2ccccc2C(=O)C1(Cl)Cc1ccccc1 (stereo not drawn),2.4,81.0,0.4,51.7*,6.1,22.7
CCOc1ccc(CCNC(=O)COn2nnc3ccc(S(=O)(=O)N4CCOCC4)cc32)cc1OCC,0.9,-4.0,2.8,0.8,10.6,5.6
CC(=O)NCCNC(=O)c1ccc(CSc2nc3ccccc3s2)cc1,.,26.8,0.2,-12.9,248.2,10.2
O=C(CSc1nc2ccccc2c(=O)[nH]1)Nc1cccc([N+](=O)[O-])c1,-7.2,18.2,3.1,52.8*,-3.6,-0.4
COc1cccc(C(=O)COc2ccc3ccc(=O)oc3c2)c1,15.7*,11.1,-0.4,7.4,3.1,18.5
CC(=O)c1ccc(NC(=O)Nc2cccc3ccccc23)cc1,12.9*,4.8,-0.1,-2.1,6.4,.
CC1CCCC2(C1)NC(=S)N(c1ccccc1)N2 (stereo not drawn),0.5,2.6,-0.8,2.8,122.4,28.4
COc1ccc(CC(=O)N(C)Cc2ccc(C(C)(C)C)cc2)cc1S(=O)(=O)N1CCOCC1,11.1*,12.6,0.3,-2.6,2.7,5.8
COc1ccc(OC)c(NC(=O)c2ccc(NS(=O)(=O)c3c(C)noc3C)cc2)c1,2.7,19.1,-3.6,3.8,-10.4,2.7
CCCOP(=O)(OCCC)c1c([N+](=O)[O-])cc(C(F)(F)F)cc1[N+](=O)[O-],11.0*,16.9,3.2,-19.7,-0.6,1.2
NS(=O)(=O)c1ccc(CCNc2ccn3nc(-c4ccc(OCCN5CCOCC5)cc4)cc3n2)cc1,.,.,.,66.1*,.,.
O=C(Nc1ccccc1Cl)Nc1cccnc1Cl,18.7*,1.1,1.0,-10.0,-24.0,7.2
O=[N+]([O-])c1cc(/C=N/O)ccc1Oc1ccccc1Cl,-1.5,6.5,0.1,0.0,265.8*,4.6
COC(=O)c1sccc1NC(=O)c1ccc2c(c1)OCO2,1.1,11.2,0.9,-5.3,14.3,8.3
SMILES,NR3A LBD binder,AI-2 QS mod,NTR1 agonist,Cardio protect,SUMO Mot1 rescue,AHR act
Cc1ccc(NCC(=O)N/N=C/c2ccc(-c3cccc(C(F)(F)F)c3)o2)cc1,25.3*,32.1,34.5,-1.9,6.5,20.3
N#C/C(=C\c1ccc(O)cc1)c1nc2ccccc2o1,7.9,10.7,5.3,-4.8,6.1,13.4
CN(C)Cc1c(C(=O)N/N=C/c2ccc(OCc3c(F)cccc3Cl)cc2)nnn1-c1nonc1N,-1.6,37.5,6.3,-1.2,-12.6,1.2
COc1ccc(C(=O)Nc2ccc(NC(=O)c3cccc(OC)c3)cn2)cc1,37.7*,2.2,2.4,25.3,53.2,1.2
CC(=O)c1ccc(C(=O)Nc2nnc(-c3ccc(Cl)cc3)o2)cc1,-2.1,?,-0.6,66.1*,-6.9,3.3
Oc1cccc2ccc(/C=C/c3cccs3)nc12,-1.9,36.8,10.7,15.5,-14.4,70.3*
Cc1csc(NC(=O)c2ccc3ccccc3n2)n1,-0.7,6.1,2.6,-14.0,27.4,73.7*
CCOc1cc(C)c(Cl)cc1S(=O)(=O)NCc1ccco1,19.6*,36.5,-0.2,-2.6,346.9,-0.6
COc1cc(NS(=O)(=O)c2cc(C(=O)NCCc3ccccn3)ccc2OC)cc(OC)c1,10.9*,.,-1.0,4.4,2.4,0.6
O=C(CSc1nnc(Nc2ccccc2)s1)Nc1ccc(S(=O)(=O)N2CCOCC2)cc1,17.9*,22.8,2.6,-16.4,-3.5,6.5
N#Cc1c(NC(=O)c2cccnc2)sc2c1CCC2,-1.5,19.6,-1.2,-12.8,.,43.7
C(=C\c1ccccc1)/CN1CCN(C(c2ccccc2)c2nnnn2Cc2ccccc2)CC1 (stereo not drawn),.,.,.,1.5,.,.
Cc1nn(-c2ccc(Cl)cc2)c(N)c1C(O)(CSc1nccn1C)C(F)(F)F (stereo not drawn),-3.7,.,0.0,0.0,10.6,48.0*
Cc1ccccc1CS(=O)(=O)c1ncc(Cl)c(C(=O)Nc2ccc(F)cc2)n1,-5.6,-18.2,-1.1,-15.2,316.4*,18.5
O=C(N/N=C/c1ccc(-c2cccc(C(F)(F)F)c2)o1)c1ccccc1Br,15.0*,29.2,7.3,-11.2,51.1,-4.2
Cc1ccc(NC(=O)C2=CC(c3cccs3)=NS(=O)(=O)N2C)cc1,-0.8,7.9,3.6,-9.6,-6.2,64.3*
CCCc1nc2ccc(Cl)cn2c1Cc1ccsc1,.,.,.,-4.6,.,.
COc1ccc(NC(=O)C2CCN(S(=O)(=O)c3c(C)noc3C)CC2)cc1,0.4,7.1,0.5,-0.2,-3.4,0.1
COc1ccc(-c2[nH]ncc2CNCc2cc(C)n(C)n2)c(F)c1,-1.9,11.1,1.5,-1.3,12.6,4.5

# From PubChem
